Experimental data reported in the supplement of paper PMC7411054.
Where a name gives a salt, the structure may show the parent alone.

Legend:
Settings in all cases: treatment time: 24 h
A549-ACTB-RAB5A [1] = experiment: lowest phenotypically active concentration; higher = less potent
Procedure, shortened: (§1)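 Fifteen gene-edited A549, HepG2 and WPMY1 reporter lines (BFP segmentation plus GFP and RFP/FusionRed markers) were treated at 0.3, 1, 3 or 9 µM for 24 h, four wells each, then imaged live. Live-cell features per well were normalised to DMSO control wells. Deviation required ≥3 of 4 wells beyond the 95th percentile of DMSO Euclidean distances, and reproducibility required median replicate Pearson correlation above the 95th percentile of non-replicates. Phenotypic activity needed both criteria.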

A549-CANX-COX4 [2] = experiment: as above
Procedure, shortened: as §1

A549-GM130-SQSTM1 [3] = experiment: as above
Procedure, shortened: as §1

A549-TP53BP1-CLTA [4] = experiment: as above
Procedure, shortened: as §1

A549-TUBA1B-RELA [5] = experiment: as above
Procedure, shortened: as §1

A549-ACTB-RAB5A [6] = experiment: phenotypically active (imaging signature differs from DMSO and reproducible) at any of 0.3-9 uM (binary (1 = active, 0 = inactive)); higher = active
Procedure, shortened: as §1

A549-CANX-COX4 [7] = experiment: as above
Procedure, shortened: as §1

A549-GM130-SQSTM1 [8] = experiment: as above
Procedure, shortened: as §1

A549-TP53BP1-CLTA [9] = experiment: as above
Procedure, shortened: as §1

A549-TUBA1B-RELA [10] = experiment: as above
Procedure, shortened: as §1

HepG2-ACTB-RAB5A = experiment: as above
Procedure, shortened: as §1

HepG2-CANX-COX4 = experiment: as above
Procedure, shortened: as §1

HepG2-GM130-SQSTM1 = experiment: as above
Procedure, shortened: as §1

HepG2-TP53BP1-CLTA = experiment: as above
Procedure, shortened: as §1

HepG2-TUBA1B-RELA = experiment: as above
Procedure, shortened: as §1

WPMY1-ACTB-RAB5A = experiment: as above
Procedure, shortened: as §1

WPMY1-CANX-COX4 = experiment: as above
Procedure, shortened: as §1

WPMY1-GM130-SQSTM1 = experiment: as above
Procedure, shortened: as §1

WPMY1-TP53BP1-CLTA = experiment: as above
Procedure, shortened: as §1

WPMY1-TUBA1B-RELA = experiment: as above
Procedure, shortened: as §1

Row | SMILES | lowest phenotypically active concentration (A549-ACTB-RAB5A [1]) [µM] | lowest phenotypically active concentration (A549-CANX-COX4 [2]) [µM] | lowest phenotypically active concentration (A549-GM130-SQSTM1 [3]) [µM] | lowest phenotypically active concentration (A549-TP53BP1-CLTA [4]) [µM] | lowest phenotypically active concentration (A549-TUBA1B-RELA [5]) [µM] | phenotypically active (A549-ACTB-RAB5A [6]) | phenotypically active (A549-CANX-COX4 [7]) | phenotypically active (A549-GM130-SQSTM1 [8]) | phenotypically active (A549-TP53BP1-CLTA [9]) | phenotypically active (A549-TUBA1B-RELA [10]) | phenotypically active (HepG2-ACTB-RAB5A) | phenotypically active (HepG2-CANX-COX4) | phenotypically active (HepG2-GM130-SQSTM1) | phenotypically active (HepG2-TP53BP1-CLTA) | phenotypically active (HepG2-TUBA1B-RELA) | phenotypically active (WPMY1-ACTB-RAB5A) | phenotypically active (WPMY1-CANX-COX4) | phenotypically active (WPMY1-GM130-SQSTM1) | phenotypically active (WPMY1-TP53BP1-CLTA) | phenotypically active (WPMY1-TUBA1B-RELA)
1 | Nc1ccc(-c2ccc3ncc4ccc(=O)n(-c5cccc(C(F)(F)F)c5)c4c3c2)cn1 [Torin 2] | ≤ 0.3 | ≤ 0.3 | ≤ 0.3 | ≤ 0.3 | ≤ 0.3 | 1 (active) | 1 (active) | 1 (active) | 1 (active) | 1 (active) | 1 (active) | 1 (active) | 1 (active) | 1 (active) | 1 (active) | 1 (active) | 1 (active) | 1 (active) | 1 (active) | 1 (active)
2 | CN1c2ccccc2C(=O)N2CCc3c([nH]c4ccccc34)[C@H]21 [Evodiamine] | 1 | 1 | 1 | 3 | 1 | 1 (active) | 1 (active) | 1 (active) | 1 (active) | 1 (active) | 1 (active) | 1 (active) | 1 (active) | 1 (active) | 1 (active) | 1 (active) | 1 (active) | 1 (active) | 1 (active) | 1 (active)
3 | CNC(=O)Nc1ccc(-c2nc(N3CC4CCC(C3)O4)c3cnn(C4CCC5(CC4)OCCO5)c3n2)cc1 | ≤ 0.3 | ≤ 0.3 | ≤ 0.3 | ≤ 0.3 | ≤ 0.3 | 1 (active) | 1 (active) | 1 (active) | 1 (active) | 1 (active) | 1 (active) | 1 (active) | 1 (active) | 1 (active) | 1 (active) | 1 (active) | 1 (active) | 1 (active) | 1 (active) | 1 (active)
4 | Cc1ccc(NC(=O)c2ccc(CN3CCN(C)CC3)cc2)cc1Nc1nc(-c2cccnc2)cs1 [masitinib] | 3 | 9 | 3 | 9 | 3 | 1 (active) | 1 (active) | 1 (active) | 1 (active) | 1 (active) | 1 (active) | 1 (active) | 1 (active) | 1 (active) | 1 (active) | 1 (active) | 1 (active) | 1 (active) | 1 (active) | 1 (active)
5 | COc1cc([C@@H]2c3cc4c(cc3[C@@H](O[C@@H]3O[C@@H]5CO[C@@H](c6cccs6)O[C@H]5[C@H](O)[C@H]3O)[C@H]3COC(=O)[C@H]23)OCO4)cc(OC)c1O [teniposide] | ≤ 0.3 | ≤ 0.3 | ≤ 0.3 | ≤ 0.3 | ≤ 0.3 | 1 (active) | 1 (active) | 1 (active) | 1 (active) | 1 (active) | 1 (active) | 1 (active) | 1 (active) | 1 (active) | 1 (active) | 1 (active) | 1 (active) | 1 (active) | 1 (active) | 1 (active)
6 | C[C@@H](CN1CCC(n2c(=O)[nH]c3cc(Cl)ccc32)CC1)NC(=O)c1ccc2ccccc2c1 | 3 | 9 | 3 | 9 | 3 | 1 (active) | 1 (active) | 1 (active) | 1 (active) | 1 (active) | 1 (active) | 1 (active) | 1 (active) | 1 (active) | 1 (active) | 1 (active) | 1 (active) | 1 (active) | 1 (active) | 1 (active)
7 | CCNC(=O)c1noc(-c2cc(C(C)C)c(O)cc2O)c1-c1ccc(CN2CCOCC2)cc1 | ≤ 0.3 | ≤ 0.3 | ≤ 0.3 | ≤ 0.3 | ≤ 0.3 | 1 (active) | 1 (active) | 1 (active) | 1 (active) | 1 (active) | 1 (active) | 1 (active) | 1 (active) | 1 (active) | 1 (active) | 1 (active) | 1 (active) | 1 (active) | 1 (active) | 1 (active)
8 | CCCCCCCCCCCCCCCC[n+]1ccn(Cc2ccccc2)c1C | 1 | ≤ 0.3 | ≤ 0.3 | 1 | 1 | 1 (active) | 1 (active) | 1 (active) | 1 (active) | 1 (active) | 1 (active) | 1 (active) | 1 (active) | 1 (active) | 1 (active) | 1 (active) | 1 (active) | 1 (active) | 1 (active) | 1 (active)
9 | COc1cc(C(=O)N2CCC(N3CCN(C)CC3)CC2)ccc1Nc1ncc2c(n1)N(C)c1ccccc1C(=O)N2C | 3 | 3 | 3 | 9 | 3 | 1 (active) | 1 (active) | 1 (active) | 1 (active) | 1 (active) | 1 (active) | 1 (active) | 1 (active) | 1 (active) | 1 (active) | 1 (active) | 1 (active) | 1 (active) | 1 (active) | 1 (active)
10 | COc1c(Nc2cc(C)[nH]n2)nc(Sc2ccc(S(=O)(=O)Cc3cccc([N+](=O)[O-])c3F)cc2F)nc1N1CCOCC1 [Centrinone] | 3 | 3 | 1 | 3 | 3 | 1 (active) | 1 (active) | 1 (active) | 1 (active) | 1 (active) | 1 (active) | 1 (active) | 1 (active) | 1 (active) | 1 (active) | 1 (active) | 1 (active) | 1 (active) | 1 (active) | 1 (active)
11 | Cc1nc(Nc2ncc(C(=O)Nc3c(C)cccc3Cl)s2)cc(N2CCN(CCO)CC2)n1 [dasatinib] | ≤ 0.3 | ≤ 0.3 | ≤ 0.3 | ≤ 0.3 | 1 | 1 (active) | 1 (active) | 1 (active) | 1 (active) | 1 (active) | 1 (active) | 1 (active) | 1 (active) | 1 (active) | 1 (active) | 1 (active) | 1 (active) | 1 (active) | 1 (active) | 1 (active)
12 | COc1ccc(S(=O)(=O)N(CCO)c2ccccc2CN(C)C/C=C/c2ccc(Cl)cc2)cc1 | 3 | 9 | 3 | 9 | 3 | 1 (active) | 1 (active) | 1 (active) | 1 (active) | 1 (active) | 1 (active) | 1 (active) | 1 (active) | 1 (active) | 1 (active) | 1 (active) | 1 (active) | 1 (active) | 1 (active) | 1 (active)
13 | C[C@H]1[C@H]2CC[C@H]3[C@@H]4CC=C5C[C@@H](N(C)C)CC[C@]5(C)[C@H]4CC[C@]23CN1C [Conessine] | 1 | 9 | 1 | 3 | 1 | 1 (active) | 1 (active) | 1 (active) | 1 (active) | 1 (active) | 1 (active) | 1 (active) | 1 (active) | 1 (active) | 1 (active) | 1 (active) | 1 (active) | 1 (active) | 1 (active) | 1 (active)
14 | Nc1nc(S)c2[nH]cnc2n1 [thioguanine] | 3 | 9 | 9 | 9 | 9 | 1 (active) | 1 (active) | 1 (active) | 1 (active) | 1 (active) | 1 (active) | 1 (active) | 1 (active) | 1 (active) | 1 (active) | 1 (active) | 1 (active) | 1 (active) | 1 (active) | 1 (active)
15 | COc1cc2c(cc1-c1c(C)noc1C)ncc1[nH]c(=O)n([C@H](C)c3ccccn3)c12 [I-BET 151 dihydrochloride] | 1 | 3 | 1 | 3 | 1 | 1 (active) | 1 (active) | 1 (active) | 1 (active) | 1 (active) | 1 (active) | 1 (active) | 1 (active) | 1 (active) | 1 (active) | 1 (active) | 1 (active) | 1 (active) | 1 (active) | 1 (active)
16 | COc1cc2c(NC3CCN(C(C)C)CC3)nc(N3CCC(F)(F)CC3)nc2cc1OCCCN1CCCC1 | ≤ 0.3 | 9 | ≤ 0.3 | 3 | ≤ 0.3 | 1 (active) | 1 (active) | 1 (active) | 1 (active) | 1 (active) | 1 (active) | 1 (active) | 1 (active) | 1 (active) | 1 (active) | 1 (active) | 1 (active) | 1 (active) | 1 (active) | 1 (active)
17 | Clc1ccc(N/N=C(\c2ccccc2)c2ccccn2)nc1 | 1 | 3 | ≤ 0.3 | 3 | ≤ 0.3 | 1 (active) | 1 (active) | 1 (active) | 1 (active) | 1 (active) | 1 (active) | 1 (active) | 1 (active) | 1 (active) | 1 (active) | 1 (active) | 1 (active) | 1 (active) | 1 (active) | 1 (active)
18 | O=C(OC12CC3CC(CC(C3)C1)C2)c1ccc(NCc2cc(O)ccc2O)cc1 [Adaphostin] | 1 | 9 | 9 | 9 | 3 | 1 (active) | 1 (active) | 1 (active) | 1 (active) | 1 (active) | 1 (active) | 1 (active) | 1 (active) | 1 (active) | 1 (active) | 1 (active) | 1 (active) | 1 (active) | 1 (active) | 1 (active)
19 | CC(=O)NC1=NN(C(C)=O)C(C)(c2ccccc2)S1 (stereo not given) | 3 | 3 | 9 | 9 | 3 | 1 (active) | 1 (active) | 1 (active) | 1 (active) | 1 (active) | 1 (active) | 1 (active) | 1 (active) | 1 (active) | 1 (active) | 1 (active) | 1 (active) | 1 (active) | 1 (active) | 1 (active)
20 | OC[C@H]1O[C@@H](n2cnc3c(NCc4ccco4)ncnc32)[C@H](O)[C@@H]1O [Kinetin riboside] | 1 | 3 | 3 | 3 | 3 | 1 (active) | 1 (active) | 1 (active) | 1 (active) | 1 (active) | 1 (active) | 1 (active) | 1 (active) | 1 (active) | 1 (active) | 1 (active) | 1 (active) | 1 (active) | 1 (active) | 1 (active)
21 | COc1ccc(-c2ccc3ncc4c(c3c2)n(-c2ccc(N3CCNCC3)c(C(F)(F)F)c2)c(=O)n4C)cn1 | ≤ 0.3 | ≤ 0.3 | ≤ 0.3 | ≤ 0.3 | ≤ 0.3 | 1 (active) | 1 (active) | 1 (active) | 1 (active) | 1 (active) | 1 (active) | 1 (active) | 1 (active) | 1 (active) | 1 (active) | 1 (active) | 1 (active) | 1 (active) | 1 (active) | 1 (active)
